# Results from paper PMC5540273 (PLoS ONE, 2017).
# What was measured:
# Conditions in all cases: concentration: 1 μM,replicates: in singlicate; n = 1
# CSNK1G1 = test system: CSNK1G1
# CSNK1G2 = test system: CSNK1G2
# CSNK1G3 = test system: CSNK1G3
# CSNK2A1 = test system: CSNK2A1
# CSNK2A2 = test system: CSNK2A2
# CTK = test system: T1, CTK
# T1 construct: gene MATK
# DAPK1 = test system: DAPK1
# DAPK2 = test system: DAPK2
# DAPK3 = test system: DAPK3
# DCAMKL1 = test system: T2, DCAMKL1
# T2 construct: gene DCLK1
# DCAMKL2 = test system: T3, DCAMKL2
# T3 construct: gene DCLK2
# DCAMKL3 = test system: T4, DCAMKL3
# T4 construct: gene DCLK3
# DDR1 = test system: DDR1
# DDR2 = test system: DDR2
# DLK = test system: T5, DLK
# T5 construct: gene MAP3K12
# DMPK2 = test system: T6, DMPK2
# T6 construct: gene CDC42BPG
# DMPK = test system: DMPK
# DRAK1 = test system: T7, DRAK1
# T7 construct: gene STK17A
# DRAK2 = test system: T8, DRAK2
# T8 construct: gene STK17B
# DYRK1A = test system: DYRK1A
# 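Further: KINOMEscan kinase panel screen.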
SMILES,%Inh (CSNK1G1) [%],%Inh (CSNK1G2) [%],%Inh (CSNK1G3) [%],%Inh (CSNK2A1) [%],%Inh (CSNK2A2) [%],%Inh (CTK) [%],%Inh (DAPK1) [%],%Inh (DAPK2) [%],%Inh (DAPK3) [%],%Inh (DCAMKL1) [%],%Inh (DCAMKL2) [%],%Inh (DCAMKL3) [%],%Inh (DDR1) [%],%Inh (DDR2) [%],%Inh (DLK) [%],%Inh (DMPK2) [%],%Inh (DMPK) [%],%Inh (DRAK1) [%],%Inh (DRAK2) [%],%Inh (DYRK1A) [%]
O=C(NCC1CC1)c1ccc(-c2cc(C(=O)NC3CC3)ccc2F)cc1 [GW810445],0,0,0,0,0,0,0,3,19,0,22,0,0,35,12,0,0,0,0,0
COC(=O)c1cccc(NC(=O)NC2CCN(c3ccnc(Nc4cc(OC)c(OC)c(OC)c4)n3)C2)c1 (stereo not shown) [GSK1379767],16,0,19,1,29,0,2,0,21,4,0,0,13,55,61,27,0,0,0,0
C[C@@H]1CCN(C(=O)N2CCCC2)C[C@@H]1N(C)c1ncnc2[nH]ccc12,2,0,0,35,5,19,23,0,9,46,0,99.8,8,0,8,0,72,23,38,0
CSc1nccc(-c2c(-c3ccc(F)cc3)ncn2CCCN2CCOCC2)n1.Cl [SB-217146],0,0,0,0,15,40,16,0,0,37,0,0,0,33,0,0,0,0,0,0
Cc1cccc2c(-c3ccncc3)c(-c3ccc(F)cc3)nn12.Cl [GW461487],11,0,26,96.6,10,0,18,0,0,10,0,0,54,41,27,43,0,7,0,10
Cc1cccc(-c2nc(Nc3ccncc3)c3sccc3n2)n1 [GW869641],0,1,13,6,30,20,18,11,36,0,21,18,55,66,0,98.5,18,2,13,20
Cc1nnc(-c2ccc3occ(-c4ccc(S(C)=O)cc4)c3n2)o1 (stereo not shown),17,0,0,0,0,0,0,0,0,0,0,0,0,1,0,0,0,0,0,0
COc1cccc(C2=C(Nc3cccc(Cl)c3)C(=O)NC2=O)c1 [SB-341556],0,0,19,11,4,0,3,0,7,0,0,31,16,0,0,0,6,0,0,55
